Here are results for 44 compounds from PMC4336329 (PLoS ONE, 2015).

Each structure is given as a SMILES string. Hit rate of the full screen: of about 310,000 compounds, about 14,000 (4.5%) showed an effect of 50% or more. The effect is printed as a negative number. The sample as a whole holds a higher share of strong results than the screen did.
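Further: peak tail current of the secondary pulse compared with the same well before compound.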

human ether-à-go-go-related gene (hERG) potassium channel, sequence (Q12809 whole entry, looked up): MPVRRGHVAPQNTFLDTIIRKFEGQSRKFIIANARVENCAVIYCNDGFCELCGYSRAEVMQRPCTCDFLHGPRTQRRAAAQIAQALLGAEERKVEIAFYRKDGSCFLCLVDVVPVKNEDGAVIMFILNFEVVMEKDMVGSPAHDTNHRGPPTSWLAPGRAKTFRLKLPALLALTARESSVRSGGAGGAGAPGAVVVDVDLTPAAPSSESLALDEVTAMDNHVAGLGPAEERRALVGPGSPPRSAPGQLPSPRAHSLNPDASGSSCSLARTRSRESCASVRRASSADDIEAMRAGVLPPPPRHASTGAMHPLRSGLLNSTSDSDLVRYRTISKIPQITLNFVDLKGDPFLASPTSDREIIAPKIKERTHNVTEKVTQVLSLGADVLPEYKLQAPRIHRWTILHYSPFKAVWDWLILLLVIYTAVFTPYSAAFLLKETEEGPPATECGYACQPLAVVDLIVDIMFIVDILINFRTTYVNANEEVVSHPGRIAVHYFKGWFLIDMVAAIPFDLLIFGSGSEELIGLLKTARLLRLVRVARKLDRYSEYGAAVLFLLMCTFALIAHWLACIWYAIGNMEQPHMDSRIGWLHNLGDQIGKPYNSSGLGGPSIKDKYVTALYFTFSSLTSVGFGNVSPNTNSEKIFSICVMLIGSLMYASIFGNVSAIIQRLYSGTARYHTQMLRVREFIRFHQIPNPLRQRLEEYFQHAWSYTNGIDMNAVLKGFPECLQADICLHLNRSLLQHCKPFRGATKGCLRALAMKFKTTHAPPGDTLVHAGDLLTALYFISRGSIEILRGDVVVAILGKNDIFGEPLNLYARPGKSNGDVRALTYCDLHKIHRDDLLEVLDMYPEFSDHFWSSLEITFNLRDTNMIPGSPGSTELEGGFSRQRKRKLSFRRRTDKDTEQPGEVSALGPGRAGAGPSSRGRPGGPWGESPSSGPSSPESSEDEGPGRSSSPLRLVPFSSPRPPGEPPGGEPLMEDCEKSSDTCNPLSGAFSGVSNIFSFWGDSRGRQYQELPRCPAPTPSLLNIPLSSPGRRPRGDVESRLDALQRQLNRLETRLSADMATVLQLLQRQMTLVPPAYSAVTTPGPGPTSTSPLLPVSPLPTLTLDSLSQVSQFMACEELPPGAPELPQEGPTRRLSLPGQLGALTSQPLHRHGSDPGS

The experiment concerns the target human ether-à-go-go-related gene (hERG) potassium channel (human, UniProt Q12809). As to the kind of experiment: primary screen, population patch clamp on CHO cells stably expressing hERG; higher = less effect of the substance.
In the case of `C=CCC(O)(CC=C)CNC(=O)c1ccc(OC)c(OC2CCN(C(C)=O)CC2)c1`, the “hERG current change (%, negative = inhibition) at 10uM” value is 14.9%.

For the compound `CCOC(=O)CN1C(=O)S/C(=C/c2ccc(N3CCCCC3)o2)C1=O`, the “hERG current change (%, negative = inhibition) at 10uM” value is 13.1%.

Turning to `O=C(COc1ccc(Cl)cc1)N1CCN(S(=O)(=O)c2ccc(Cl)cc2)CC1`, the “hERG current change (%, negative = inhibition) at 10uM” value is -11.9%.

Regarding `C#CCOCCOCCOCCNc1nc(N2CCN(C(=O)CCCCCCCCCCNC(=O)Cn3cc(C[C@@H](C)O)nn3)CC2)nc(N2CCN(C(=O)CCCCCCCCCCNC(=O)[C@H](CCCN=C(N)N)n3cc(C[C@@H](C)CC)nn3)CC2)n1`, the “hERG current change (%, negative = inhibition) at 10uM” value is given as 3.82%.

As for `O=C(NCc1ccccc1CN1CCCC1)c1cc2cc(Cl)ccc2o1`, the “hERG current change (%, negative = inhibition) at 10uM” value is listed as -74.6%.

In the case of `CC1=CC(c2ccccc2)n2nc(N3C(=O)C4CC=CCC4C3=O)nc2N1` (centres unmarked), the “hERG current change (%, negative = inhibition) at 10uM” value was -7.93%.

With `COc1ccc(N2CCN(C(=O)Cc3ccc(OC)c(OC)c3)CC2)cc1`, the “hERG current change (%, negative = inhibition) at 10uM” value is given as 6.38%.

`COc1cccc(CNn2cnnc2)c1OCc1ccccc1F`: the “hERG current change (%, negative = inhibition) at 10uM” value is reported as 6.85%.

Turning to `C=CCOC(=O)c1ccc(-n2cncn2)nc1`, the “hERG current change (%, negative = inhibition) at 10uM” value came to -4.47%.

As for `Cc1ccc(C(=O)CCC(=O)Nc2cccc(C)c2)cc1`, the “hERG current change (%, negative = inhibition) at 10uM” value is recorded as 15.3%.

On to `CSc1nc2n(n1)C(c1cccc(F)c1)C(C(=O)Nc1ccc(C)cc1C)=C(C)N2` (centres unmarked), for which the “hERG current change (%, negative = inhibition) at 10uM” value is reported as -0.769%.

On to `COc1cccc(CN(C)C(=O)c2cc(COc3ccc(-n4cncn4)cc3)on2)c1`, for which the “hERG current change (%, negative = inhibition) at 10uM” value is on record as -79.9%.

For `CCN1CCN(c2cc(C)c3cc(NC(=O)c4cccnc4Cl)ccc3n2)CC1`, the “hERG current change (%, negative = inhibition) at 10uM” value turned out to be -6.83%.

As to `Cn1ncc2c(NNC(=O)c3ccccc3Cl)ncnc21`, the “hERG current change (%, negative = inhibition) at 10uM” value turned out to be 10.1%.

With `CCCCSc1n[nH]c(N)n1`, the “hERG current change (%, negative = inhibition) at 10uM” value is 14%.

As for `COc1cc(CNCc2ccccn2)ccc1OCc1c(Cl)cccc1Cl.Cl`, the “hERG current change (%, negative = inhibition) at 10uM” value is -51.5%.

With `Cc1cc(C)cc(N2C(=O)CC(N3CCOCC3)C2=O)c1` (centres unmarked), the “hERG current change (%, negative = inhibition) at 10uM” value was 14.9%.

Turning to `COc1ccc(/C=N/N2C(=O)CN(C(=O)c3ccccc3)C2c2ccc(OC)cc2)cc1` (centres unmarked), the “hERG current change (%, negative = inhibition) at 10uM” value was -4.19%.

Turning to `CN(C)CCn1cnc2c(c1=N)C(c1ccccc1)c1ccc3ccccc3c1O2` (centres unmarked), the “hERG current change (%, negative = inhibition) at 10uM” value is reported as -79.2%.

As to `COc1ccc(C(CCN2CCCCC2)c2c(O)cc(OC)cc2OC)cc1` (centres unmarked), the “hERG current change (%, negative = inhibition) at 10uM” value is -75.2%.

In the case of `O=C(Nc1nccs1)c1ccc(COc2ccccc2)o1`, the “hERG current change (%, negative = inhibition) at 10uM” value stood at 15.6%.

Take `CC(C)C(NC(=O)c1ccccc1)C(=O)OCC(=O)N1CCN(c2ccccc2)CC1` (centres unmarked): the “hERG current change (%, negative = inhibition) at 10uM” value stood at -2.47%.

Consider `CC1(COS(N)(=O)=O)CCCCC1`, for which the “hERG current change (%, negative = inhibition) at 10uM” value came to 1.76%.

With `CC(Sc1ccc(S(=O)(=O)N2CCOCC2)cn1)C(=O)Nc1ccc(Cl)cc1Cl` (centres unmarked), the “hERG current change (%, negative = inhibition) at 10uM” value is listed as -56.1%.

For `Cc1cc(C)c[n+](CC(=O)c2ccc(C)c([N+](=O)[O-])c2)c1.[Br-]`, the “hERG current change (%, negative = inhibition) at 10uM” value was found to be -13.2%.

On to `COc1ccc(/C=C/C(=O)N/C(=C\c2ccco2)C(=O)NCCc2nc3ccccc3[nH]2)cc1`, for which the “hERG current change (%, negative = inhibition) at 10uM” value is given as -72.7%.

Turning to `C=CCNc1oc(-c2cccs2)nc1S(=O)(=O)c1ccccc1`, the “hERG current change (%, negative = inhibition) at 10uM” value worked out at -24.7%.

As to `COc1cc(/C=N/NC(=O)c2cc(-c3ccccc3)nc3ccccc23)ccc1O`, the “hERG current change (%, negative = inhibition) at 10uM” value was 6.54%.

Turning to `CCOC(=O)N1CCN(C(=O)/C=C/c2ccc([N+](=O)[O-])cc2)CC1`, the “hERG current change (%, negative = inhibition) at 10uM” value is on record as -70.6%.

On to `O=C1OCCN1C(=O)[C@H]1[C@H](c2ccc(Cl)cc2)C(c2cccc(Cl)c2)=NN1c1ccccc1`, for which the “hERG current change (%, negative = inhibition) at 10uM” value is recorded as 14%.

On to `CC(=O)N(C)c1ccc(NC(=O)N2CCOCC2)cc1`, for which the “hERG current change (%, negative = inhibition) at 10uM” value stood at 4.94%.

For `Cc1cc([N+](=O)[O-])nn1CCCC(=O)N1CCN(c2ccccc2)CC1`, the “hERG current change (%, negative = inhibition) at 10uM” value is -21.4%.

Take `COc1cccc(C(=O)O/N=C(\N)c2ccccn2)c1`: the “hERG current change (%, negative = inhibition) at 10uM” value was -2.49%.

In the case of `COc1cccc(NC(=O)CSc2nnnn2C(C)C)c1`, the “hERG current change (%, negative = inhibition) at 10uM” value came out at 2.64%.

As to `CCOc1ccc(C(=O)C2CCN(CC(=O)Nc3nccs3)CC2)cc1`, the “hERG current change (%, negative = inhibition) at 10uM” value is -68.3%.

Regarding `CCOC(=O)c1[nH]c(C)c(C(=O)Nc2ccccc2F)c1C`, the “hERG current change (%, negative = inhibition) at 10uM” value worked out at -11.2%.

Regarding `C=CCN1CCN(C(c2ccccc2OC)c2nnnn2C(C)(C)C)CC1.Cl` (centres unmarked), the “hERG current change (%, negative = inhibition) at 10uM” value turned out to be -0.19%.

Consider `COc1ccc(CN2CCN(Cc3ccon3)CC2CCO)c(C)c1C` (centres unmarked), for which the “hERG current change (%, negative = inhibition) at 10uM” value was -37.3%.

With `CNC(=O)c1nc(C)n(-c2ccc([N+](=O)[O-])cc2)n1`, the “hERG current change (%, negative = inhibition) at 10uM” value was -3.99%.

Consider `O=C(CN1C(=O)NC2(CCc3ccccc32)C1=O)NCC(=O)Nc1ccc(F)cc1` (centres unmarked), for which the “hERG current change (%, negative = inhibition) at 10uM” value is listed as 1.09%.

In the case of `Cc1ccccc1CN1CCc2cc([N+](=O)[O-])ccc21`, the “hERG current change (%, negative = inhibition) at 10uM” value is on record as 19.1%.

On to `Cc1ccc(S(=O)(=O)N2CCN(C(=O)COC(=O)c3ccccc3Cl)CC2)c(C)c1`, for which the “hERG current change (%, negative = inhibition) at 10uM” value turned out to be -12.5%.

On to `COc1cc(CNCc2ccccn2)ccc1OCc1ccc(Cl)c(Cl)c1.Cl`, for which the “hERG current change (%, negative = inhibition) at 10uM” value is -51.2%.

Take `Cc1cc(C)cc(-n2ncc3c2CCCC3NC(=O)c2csnn2)c1` (centres unmarked): the “hERG current change (%, negative = inhibition) at 10uM” value is -110%.
